# “And” between values parts separate entries of the source, which are not always exact repeats. Equal entries are not always repeated. A number with no mark means an inactive call. Inconclusive results are not listed. Where a call stands in place of a potency, no number is given. The source made the active and inactive calls. Unless noted, the call rests on the fitted dose curve; in most records, active means well fitted curve in the direction sought with a large enough effect in the repeat runs; inconclusive means weak or mixed curves; inactive means no such curve, though single readings can be large; an effect the other way counts as inactive or inconclusive.
# What was measured:
# [1] = target: Thyrotropin receptor (Homo sapiens) (UniProt P16473); assay: qHTS assay to identify small molecule antagonists of the thyroid stimulating hormone receptor (TSHR) signaling pathway (AID 1259385; calls by dose curve; further: nearly all actives have a fitted effect of over 20% in size)
# How it was run: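 TSHR-HEK293 cells were plated and held 18 h at 37C/5% CO2, then given compound plus Ro20-1724 and stimulated with TSH at 1.5 ng/mL final. After 30 min at room temperature, cAMP was detected with cAMP-d2/anti-cAMP-cryptate (1 h) by fluorescence.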
# [2] = qHTS assay to identify small molecule agonists of the estrogen receptor alpha (ER-alpha) signaling pathway in the presence of an antagonist - cell viability counter screen (AID 1259386);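 further: series mostly up to about 92 µM; cells exposed to compounds for 22 h at 37 °C before the viability read; nearly all actives have a fitted effect of over 30% in size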
# How it was run: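 Read-out: CellTiter-Fluor fluorescence after 1hr reagent incubation, measured in the same wells as the luciferase readout. VM7Luc4E2 cells were exposed to 15 compound concentrations with 10.0nM ICI-182,780 for 22hr at 37C.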
# [3] = target: Progesterone receptor (Homo sapiens) (UniProt P06401); assay: qHTS assay to identify small molecule agonists of the progesterone receptor (PR) signaling pathway (AID 1346784; calls by dose curve; further: nearly all actives have a fitted effect of over 30% in size)
# How it was run: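 The screen uses PR-UAS-bla HEK 293T cells in charcoal-stripped serum (2%). Compounds are applied for 16 hr at 37C after a 6 hr pre-incubation, and reporter activity is detected with a FRET beta-lactamase substrate after 2 hr at room temperature.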
# [4] = target: Progesterone receptor (Homo sapiens) (UniProt P06401); assay: qHTS assay to identify small molecule antagonists of the progesterone receptor (PR) signaling pathway (AID 1346795; active means well fitted inhibition curve with a large enough effect in the signal ratio in the repeat runs, not every such curve was filed as active; the % refers to the signal ratio)
# How it was run: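 After 6 hr plating at 37C in 2% stripped-serum medium, PR-UAS-bla HEK293T cells got compounds, then 1 nM R5020. Sixteen hours later, LiveBLAzer substrate was applied for 2 hr at room temperature and fluorescence was recorded.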
# [5] = qHTS assay to identify small molecule antagonists of the progesterone receptor (PR) signaling pathway - cell viability counter screen (AID 1346798); further: series mostly up to about 92 µM; nearly all actives have a fitted effect of over 50% in size
# How it was run: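 Viability was determined by ATP-based luminescence (CellTiter-Glo) in PR-UAS-bla HEK293T cells cultured in 2% charcoal-stripped serum and incubated 16 hr with compounds under R5020 stimulation.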
# [6] = qHTS assay to identify small molecule agonists of the TGF-beta/Smad signaling pathway (AID 1346859; active means well fitted activation curve with a large enough effect in the signal ratio in the repeat runs, not every such curve was filed as active; the % refers to the signal ratio; further: series mostly up to about 77 µM)
# How it was run: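 Dual-wavelength fluorescence (460/530 nm emission) quantified beta-lactamase expression under the Smad binding element in HEK 293T cells following 5 hr compound treatment at 37 C.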
# [7] = target: Thyrotropin-releasing hormone receptor (Homo sapiens) (UniProt P34981); assay: qHTS assay to identify small molecule antagonists of the thyrotropin-releasing hormone receptor (TRHR) signaling pathway (AID 1346877; active means well fitted inhibition curve with a large enough effect in the repeat runs, not every such curve was filed as active; further: series mostly up to about 51 µM)
# How it was run: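 HEK293/TRHR cells, 18 h, 37 °C; Ca2+ dye 2 h; cpd 5 min RT; TRH 1 nM final; fluorescence read 3 min, 1 s intervals; 15 concs, triplicate.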
# [8] = target: Thyrotropin-releasing hormone receptor (Homo sapiens) (UniProt P34981); assay: qHTS assay to identify small molecule agonists of the thyrotropin-releasing hormone receptor (TRHR) signaling pathway (AID 1346891; calls by dose curve;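 further: HEK293 cells expressing TRHR with calcium dye readout; series mostly up to about 58 µM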)
# How it was run: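 Kinetic fluorescence (3 min, 1 s intervals) reported intracellular calcium after compound transfer onto TRHR-Hek293 cells pre-loaded with dye for 2 h at 37 °C.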
# [9] = Human pregnane X receptor (PXR) small molecule agonists, qHTS cell viability counter screen (AID 1346977); further: nearly all actives have a fitted effect of over 50% in size
# How it was run: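 HepG2 cells stably carrying the PXR-Luc reporter are cultured with 5% charcoal-stripped FBS and treated with compounds for 24hr. CellTiter-Fluor is added at 23hr and fluorescence is read after 1hr.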
# [10] = Caspase-3/7 induction in HepG2 cells by small molecules, qHTS assay (AID 1346978); further: nearly all actives have a fitted effect of over 15% in size
# How it was run: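 Wild-type HepG2 cells (2,000/well) were settled 5 h at 37 C, 5% CO2, then exposed to compounds in DMSO for 17 h. Caspase-3/7 activity was read by luminescence 30 min after adding Caspase-Glo 3/7 reagent at room temperature.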
# [11] = Caspase-3/7 induction in CHO-K1 cells by small molecules, qHTS cell viability counter screen (AID 1346979); further: nearly all actives have a fitted effect of over 35% in size
# How it was run: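 Seeding: 1,500 CHO-K1 cells/well. Rest: 5hr, 37C. Treatment: compounds in DMSO, 16hr. Read: CellTiter-Fluor, 1hr, fluorescence.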
# [12] = Caspase-3/7 induction in CHO-K1 cells by small molecules, qHTS assay (AID 1346980); further: nearly all actives have a fitted effect of over 15% in size
# How it was run: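 Wild-type cells were seeded at 1,500 per well and settled 5 hr at 37 C, 5% CO2, then exposed to DMSO-dissolved compounds for 17 hr. Caspase-Glo 3/7 reagent was added, and luminescence was read after 30min at room temperature.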
# [13] = Caspase-3/7 induction in HepG2 cells by small molecules, qHTS cell viability counter screen (AID 1346981); further: series mostly up to about 92 µM; nearly all actives have a fitted effect of over 30% in size
# How it was run: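 Fluorescence read-out of live-cell protease activity (CellTiter-Fluor) after 1 hr with reagent. This was measured in the same wells as the caspase-3/7 luminescence, on HepG2 cells exposed to DMSO-dissolved compounds for 16 hr at 37 C.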
# [14] = target: Nuclear receptor subfamily 1 group I member 2 (Homo sapiens) (UniProt O75469); assay: Human pregnane X receptor (PXR) small molecule agonists, qHTS assay (AID 1346982); further: nearly all actives have a fitted effect of over 35% in size; further: potency means the concentration at half of the fitted maximal effect
# How it was run: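 HepG2 PXR-Luc reporter line, 5% charcoal-stripped FBS; 5 hr pre-incubation, compound (DMSO) 24 hr at 37 C/5% CO2; ONE-Glo 30 min RT; luminescence read-out.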
# [15] = qHTS assay to identify small molecule agonists of the progesterone receptor (PR) signaling pathway - cell viability counter screen (AID 1346799; calls by dose curve; further: nearly all actives have a fitted effect of over 45% in size)
# How it was run: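 Viability was scored by ATP luminescence (CellTiter-Glo, 30 min, room temperature) in the same wells used for the reporter readout, after 16 hr compound exposure of PR-UAS-bla HEK293T cells.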
# [16] = qHTS assay to identify small molecule antagonists of the TGF-beta/Smad signaling pathway - cell viability counter screen (AID 1346824); further: nearly all actives have a fitted effect of over 50% in size; further: potency means the concentration at half of the fitted maximal effect
# How it was run: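 SBE-bla HEK 293T cells were plated overnight at 37 C, then given compounds in DMSO plus TGF-beta1 (added as 0.25 ng/mL solution) for 5 hr. After the bla read, CellTiter-Glo was added to the same wells and luminescence read after 30 min at room temperature.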
# [17] = qHTS assay to identify small molecule agonists of the TGF-beta/Smad signaling pathway - cell viability counter screen (AID 1346829); further: top concentration of the series differs between compounds; nearly all actives have a fitted effect of over 45% in size
# How it was run: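 Compound-treated SBE-bla HEK 293T cells (5 hr, 37 C) were assessed for viability with CellTiter-Glo in parallel with the reporter read.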
# [18] = target: Nuclear receptor subfamily 1 group I member 2 (Rattus norvegicus) (UniProt Q9R1A7); assay: Rat pregnane X receptor (rPXR) activation by small molecules, qHTS assay (AID 1346983); details: rPXR luciferase reporter cells, One-Glo luminescence, 24 h; hits give high values; further: nearly all actives have a fitted effect of over 20% in size
# How it was run: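 Cell-based rPXR luciferase reporter assay, 2,000 cells per well, rested 5hr at 37 C before compound addition in DMSO, then 24 hr at 37 C. One-Glo reagent was added and luminescence read after 30 min at room temperature.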
# [19] = target: Nuclear receptor subfamily 1 group I member 2 (Homo sapiens) (UniProt O75469); assay: CYP3A4 induction through human pregnane X receptor (PXR) by small molecules, qHTS assay (AID 1346984); further: nearly all actives have a fitted effect of over 40% in size
# How it was run: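 HepG2-derived DPX-2 line carrying PXR plus a CYP3A4-promoter luciferase reporter; cells plated 5 hr, compound-exposed 24 hr at 37C. CYP3A4 activity probed with 3uM (final) Luciferin-IPA for 3hr, then luciferase read after One-Glo.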
# [20] = target: Nuclear receptor subfamily 1 group I member 2 (Homo sapiens) (UniProt O75469); assay: Human pregnane X receptor (PXR) activation by small molecules, qHTS assay (AID 1346985); further: nearly all actives have a fitted effect of over 40% in size
# How it was run: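 DPX-2 cells (HepG2 co-transfected with a PXR response element and a CYP3A4-promoter luciferase construct) were seeded at 2,000 per well, rested 5 hr at 37C, then exposed to DMSO-dissolved compounds for 24 hr. Activation was read as luciferase luminescence.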
# Nuclear receptor subfamily 1 group I member 2 (Homo sapiens), sequence (O75469 whole entry, looked up): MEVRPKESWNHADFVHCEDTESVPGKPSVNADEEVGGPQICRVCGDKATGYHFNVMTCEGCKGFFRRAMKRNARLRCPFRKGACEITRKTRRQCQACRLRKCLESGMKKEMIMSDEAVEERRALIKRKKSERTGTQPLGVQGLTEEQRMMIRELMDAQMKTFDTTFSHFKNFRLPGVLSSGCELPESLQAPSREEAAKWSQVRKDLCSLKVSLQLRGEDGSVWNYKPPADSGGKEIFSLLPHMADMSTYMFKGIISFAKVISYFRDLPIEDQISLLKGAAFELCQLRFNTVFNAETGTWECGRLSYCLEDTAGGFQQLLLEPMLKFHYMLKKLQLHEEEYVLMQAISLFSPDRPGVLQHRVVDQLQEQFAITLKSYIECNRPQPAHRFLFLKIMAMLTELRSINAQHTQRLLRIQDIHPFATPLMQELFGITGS
# Thyrotropin-releasing hormone receptor (Homo sapiens), sequence (P34981 whole entry, looked up): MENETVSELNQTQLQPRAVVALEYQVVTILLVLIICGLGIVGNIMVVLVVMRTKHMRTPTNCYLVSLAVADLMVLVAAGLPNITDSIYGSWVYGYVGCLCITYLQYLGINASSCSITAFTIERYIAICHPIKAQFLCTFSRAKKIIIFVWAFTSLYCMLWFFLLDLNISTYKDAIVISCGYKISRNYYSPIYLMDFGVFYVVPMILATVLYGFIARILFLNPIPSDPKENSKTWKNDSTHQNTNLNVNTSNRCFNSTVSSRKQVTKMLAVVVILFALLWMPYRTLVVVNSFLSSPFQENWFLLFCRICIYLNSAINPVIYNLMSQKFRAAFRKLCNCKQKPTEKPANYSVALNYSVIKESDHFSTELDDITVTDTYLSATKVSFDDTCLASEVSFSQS
# Nuclear receptor subfamily 1 group I member 2 (Rattus norvegicus), sequence (Q9R1A7 whole entry, looked up): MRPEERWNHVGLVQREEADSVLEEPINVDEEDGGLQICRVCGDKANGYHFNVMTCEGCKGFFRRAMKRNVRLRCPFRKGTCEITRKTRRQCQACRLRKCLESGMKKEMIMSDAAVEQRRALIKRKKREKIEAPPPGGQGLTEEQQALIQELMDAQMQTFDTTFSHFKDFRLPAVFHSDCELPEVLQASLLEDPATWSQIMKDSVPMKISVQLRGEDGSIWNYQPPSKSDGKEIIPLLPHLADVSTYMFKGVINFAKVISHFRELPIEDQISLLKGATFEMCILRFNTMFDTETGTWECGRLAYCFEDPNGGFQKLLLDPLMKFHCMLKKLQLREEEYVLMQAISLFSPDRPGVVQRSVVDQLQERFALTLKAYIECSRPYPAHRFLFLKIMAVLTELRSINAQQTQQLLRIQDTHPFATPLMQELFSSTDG
# Progesterone receptor (Homo sapiens), sequence (P06401 whole entry, looked up): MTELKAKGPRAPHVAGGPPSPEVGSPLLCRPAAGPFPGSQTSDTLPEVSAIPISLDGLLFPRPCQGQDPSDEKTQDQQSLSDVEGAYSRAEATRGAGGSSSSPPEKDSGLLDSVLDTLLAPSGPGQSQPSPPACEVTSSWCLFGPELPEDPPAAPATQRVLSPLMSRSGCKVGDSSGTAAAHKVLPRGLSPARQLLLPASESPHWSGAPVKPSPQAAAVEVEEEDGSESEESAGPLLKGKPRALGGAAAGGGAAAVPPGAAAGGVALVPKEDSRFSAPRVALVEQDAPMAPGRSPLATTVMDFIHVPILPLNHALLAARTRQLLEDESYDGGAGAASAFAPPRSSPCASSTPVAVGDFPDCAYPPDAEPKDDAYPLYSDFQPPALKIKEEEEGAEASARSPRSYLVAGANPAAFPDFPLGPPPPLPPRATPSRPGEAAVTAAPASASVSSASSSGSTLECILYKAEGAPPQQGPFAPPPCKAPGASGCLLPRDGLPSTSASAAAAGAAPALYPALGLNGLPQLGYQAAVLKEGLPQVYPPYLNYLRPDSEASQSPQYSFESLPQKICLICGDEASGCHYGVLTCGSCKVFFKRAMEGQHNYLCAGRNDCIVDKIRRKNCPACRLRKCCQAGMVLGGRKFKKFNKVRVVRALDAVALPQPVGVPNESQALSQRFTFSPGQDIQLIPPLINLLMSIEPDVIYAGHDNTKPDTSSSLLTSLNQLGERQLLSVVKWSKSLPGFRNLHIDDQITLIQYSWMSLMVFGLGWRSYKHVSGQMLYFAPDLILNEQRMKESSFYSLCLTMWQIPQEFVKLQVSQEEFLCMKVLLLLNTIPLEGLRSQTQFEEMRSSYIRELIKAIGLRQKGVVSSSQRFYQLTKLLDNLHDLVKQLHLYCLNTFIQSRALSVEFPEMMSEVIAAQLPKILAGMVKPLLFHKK
# Thyrotropin receptor (Homo sapiens), sequence (P16473 whole entry, looked up): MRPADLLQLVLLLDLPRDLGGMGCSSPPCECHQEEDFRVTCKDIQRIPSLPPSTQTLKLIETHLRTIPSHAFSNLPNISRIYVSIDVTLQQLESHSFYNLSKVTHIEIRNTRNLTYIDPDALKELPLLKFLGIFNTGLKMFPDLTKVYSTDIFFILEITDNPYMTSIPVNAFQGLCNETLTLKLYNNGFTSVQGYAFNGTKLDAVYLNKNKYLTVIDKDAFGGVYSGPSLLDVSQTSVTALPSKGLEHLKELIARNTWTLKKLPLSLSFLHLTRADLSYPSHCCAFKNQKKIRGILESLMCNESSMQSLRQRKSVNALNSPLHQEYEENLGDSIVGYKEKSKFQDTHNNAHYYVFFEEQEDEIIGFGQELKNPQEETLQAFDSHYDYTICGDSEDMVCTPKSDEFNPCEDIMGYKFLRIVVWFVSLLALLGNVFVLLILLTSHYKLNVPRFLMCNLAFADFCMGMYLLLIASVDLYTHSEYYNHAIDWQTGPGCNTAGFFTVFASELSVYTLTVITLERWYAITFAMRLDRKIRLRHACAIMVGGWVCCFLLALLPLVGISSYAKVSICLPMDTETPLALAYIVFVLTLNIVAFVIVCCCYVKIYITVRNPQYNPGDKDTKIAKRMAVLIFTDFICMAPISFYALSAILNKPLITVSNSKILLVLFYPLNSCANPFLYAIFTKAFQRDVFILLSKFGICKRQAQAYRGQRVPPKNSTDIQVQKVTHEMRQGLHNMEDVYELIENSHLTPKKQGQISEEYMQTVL
Compound,Potency [1],Potency [2],Potency [3],Potency [4],Potency [5],outcome [6],outcome [7],outcome [8],Potency [9],Potency [10],Potency [11],outcome [12],Potency [13],Potency [14],Potency [15],Potency [16],outcome [17],max activation [18] [%],Potency [19],Potency [20]
CCCCC/C=C\CCC=O,inactive,inactive,inactive,inactive,inactive,inactive,inactive,inactive,inactive,inactive,inactive,inactive,inactive,inactive,,,,,,
CCOc1ccc(C(=O)OCCN(CC)CC)cc1,inactive,inactive,inactive,inactive,,inactive,,,inactive,inactive,inactive,inactive,inactive,inactive,inactive,inactive,inactive,-2.52,inactive,inactive
CC(=O)N(CC(O)CO)c1c(I)c(C(=O)NCCO)c(I)c(C(=O)NCC(O)CO)c1I (stereo unspecified),inactive,inactive,inactive,inactive,,inactive,,inactive,inactive,inactive,inactive,inactive,inactive,inactive,inactive,inactive,inactive,,,
C[C@H](NC(CCc1ccccc1)C(=O)O)C(=O)N1CCC[C@H]1C(=O)O (stereo partly specified),inactive,inactive,inactive,inactive,inactive,inactive,,inactive,inactive,inactive,inactive,inactive,inactive,inactive,inactive,inactive,,,,
Cc1cc(O)cc2c1O[C@](C)(CCC[C@H](C)CCC[C@H](C)CCCC(C)C)CC2,inactive,inactive,inactive,inactive,inactive,inactive,,inactive,inactive,inactive,inactive,inactive,inactive,inactive,inactive,inactive,,-2.13,inactive,inactive
CO[C@]12C[C@@H](COC(=O)c3cncc(Br)c3)CN(C)[C@@H]1Cc1cn(C)c3cccc2c13,inactive,inactive,inactive,inactive,,inactive,inactive,inactive,inactive,inactive,inactive,inactive,inactive,inactive,inactive,inactive,inactive,,,
O=C1CCCCCCCCCCCN1,inactive,inactive,inactive,inactive,inactive,inactive,inactive,inactive,inactive,inactive,inactive,inactive,inactive,48.5 µM (active) and 27.3 µM (active),inactive,,inactive,,,
O=C(O)CCCl,inactive,inactive,inactive,inactive,,inactive,inactive,inactive,inactive,inactive,inactive,inactive,inactive,61.9 µM (active),inactive,inactive,inactive,,,
NS(=O)(=O)c1ccccc1Cl,inactive,inactive,inactive,inactive,inactive,inactive,,,inactive,inactive,inactive,inactive,inactive,inactive,inactive,,,,,
O=C(O)Cc1ccc(CCNS(=O)(=O)c2ccc(Cl)cc2)cc1,inactive,inactive,inactive,,inactive,inactive,,inactive,inactive,inactive,inactive,inactive,inactive,inactive,inactive,inactive,inactive,-10,inactive,inactive
CC(C)c1cc2c(cc1S(=O)(=O)O)[C@@]1(C)CCC[C@@](C)(C(=O)O)[C@@H]1CC2,inactive,inactive,inactive,,,inactive,inactive,inactive,inactive,inactive,inactive,inactive,inactive,inactive,inactive,,inactive,2.4,inactive,inactive
CC1=CC(C)C(C=O)CC1 (stereo unspecified),inactive,inactive,inactive,,,inactive,inactive,inactive,inactive,inactive,inactive,inactive,inactive,inactive,inactive,4.9 µM (active),inactive,,,
CCCc1cc(C(N)=S)ccn1,inactive,inactive,inactive,,inactive,inactive,,,inactive,inactive,inactive,inactive,inactive,inactive,inactive,inactive,inactive,0.144,inactive,inactive
C=CCS(=O)(=O)O,inactive,inactive,inactive,,,inactive,,inactive,,inactive,inactive,inactive,inactive,,inactive,inactive,inactive,,,
CC[N+](C)(C)c1cccc(O)c1,inactive,inactive,inactive,,inactive,inactive,,,inactive,inactive,inactive,inactive,inactive,,inactive,,inactive,-3.46,,
COC(=O)c1cc(C(=O)OC)cc(S(=O)(=O)O)c1,inactive,inactive,inactive,,,inactive,inactive,inactive,inactive,inactive,inactive,,inactive,inactive,inactive,inactive,inactive,,,

# — PubChem BioAssay (Tox21)
